# Values joined by “and” are separate entries in the source; they are usually repeats but may differ in a detail not shown here. Equal entries are not always repeated. Inconclusive results are not listed. Entries that show only a call come without a potency. Some compounds were tested as several samples or in several runs, with calls that do not always agree. Active and inactive are the calls of the source. Unless noted, calls come from the whole dose curve; as a rule, active = well fitted curve in the direction sought with a large enough effect in the repeat runs; inconclusive = weak or mixed curves; inactive = no such curve, though single readings can be large; an effect the other way counts as inactive or inconclusive.
# Columns and labels:
# [1] = qHTS assay to test for compound auto fluorescence at 535 nm (green) in HEK293 cells (AID 720680)
# [2] = qHTS assay to test for compound auto fluorescence at 460 nm (blue) in HEK293 cell free culture (AID 720681)
# Summary of the method: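 Test compounds were pinned into cell-free culture medium (DMEM with 10% FBS) and fluorescence was read directly at Ex/Em 405/460 nm. Signals were expressed as fluorescence equivalents of triamterene, with DMSO vehicle as control.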
# [3] = qHTS assay to test for compound auto fluorescence at 535 nm (green) in HEK293 cell free culture (AID 720682)
# Summary of the method: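 DMEM + 10% FBS, cell-free; cpd or DMSO pinned in; Ex485/Em535 read; output as fluorescein-equivalent signal.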
# [4] = qHTS assay to test for compound auto fluorescence at 590 nm (red) in HEK293 cell free culture (AID 720683)
# Summary of the method: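 Tox21 10K library compounds were pinned into cell-free DMEM with 10% FBS and fluorescence was read at excitation 540 nm. Activity is expressed as Rose Bengal sodium equivalency.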
# [5] = qHTS assay to test for compound auto fluorescence at 590 nm (red) in HepG2 cell free culture (AID 720684)
# Summary of the method: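 Measured in medium alone (MEM containing 10% FBS) following pintool addition of compound; emission at 590 nm with 540 nm excitation, referenced to Rose Bengal sodium.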
# [6] = qHTS assay to test for compound auto fluorescence at 460 nm (blue) in HepG2 cell free culture (AID 720685)
# Summary of the method: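 Compound (23 nL) or DMSO pinned into cell-free MEM with 10% FBS; blue fluorescence read at 405/460 nm excitation/emission, expressed as auto-fluorescence equivalency to triamterene.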
# [7] = qHTS assay to test for compound auto fluorescence at 535 nm (green) in HepG2 cell free culture (AID 720686)
# [8] = qHTS assay to test for compound auto fluorescence at 460 nm (blue) in HepG2 cells (AID 720687)
# Summary of the method: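 Cells (2,000/well in MEM with 10% FBS) attached overnight at 37 C, then were exposed to compound or DMSO for 1 hr at 37 C, 5% CO2. Fluorescence read at Ex/Em 405/460 nm, expressed as triamterene-equivalent signal.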
# [9] = target: Glucocorticoid receptor (Homo sapiens) (UniProt P04150); test: qHTS assay to identify small molecule agonists of the glucocorticoid receptor (GR) signaling pathway (AID 720691; active = well fitted activation curve with a large enough effect in the signal ratio in the repeat runs, not every such curve was filed as active; the % refers to the signal ratio; note: potency is the fitted concentration of half-maximal effect); details: GR-bla HeLa, beta-lactamase reporter ratio, 18 h; activation: at 62.4 µM (top of the series)
# Chain of Glucocorticoid receptor (Homo sapiens) (P04150 whole entry, looked up): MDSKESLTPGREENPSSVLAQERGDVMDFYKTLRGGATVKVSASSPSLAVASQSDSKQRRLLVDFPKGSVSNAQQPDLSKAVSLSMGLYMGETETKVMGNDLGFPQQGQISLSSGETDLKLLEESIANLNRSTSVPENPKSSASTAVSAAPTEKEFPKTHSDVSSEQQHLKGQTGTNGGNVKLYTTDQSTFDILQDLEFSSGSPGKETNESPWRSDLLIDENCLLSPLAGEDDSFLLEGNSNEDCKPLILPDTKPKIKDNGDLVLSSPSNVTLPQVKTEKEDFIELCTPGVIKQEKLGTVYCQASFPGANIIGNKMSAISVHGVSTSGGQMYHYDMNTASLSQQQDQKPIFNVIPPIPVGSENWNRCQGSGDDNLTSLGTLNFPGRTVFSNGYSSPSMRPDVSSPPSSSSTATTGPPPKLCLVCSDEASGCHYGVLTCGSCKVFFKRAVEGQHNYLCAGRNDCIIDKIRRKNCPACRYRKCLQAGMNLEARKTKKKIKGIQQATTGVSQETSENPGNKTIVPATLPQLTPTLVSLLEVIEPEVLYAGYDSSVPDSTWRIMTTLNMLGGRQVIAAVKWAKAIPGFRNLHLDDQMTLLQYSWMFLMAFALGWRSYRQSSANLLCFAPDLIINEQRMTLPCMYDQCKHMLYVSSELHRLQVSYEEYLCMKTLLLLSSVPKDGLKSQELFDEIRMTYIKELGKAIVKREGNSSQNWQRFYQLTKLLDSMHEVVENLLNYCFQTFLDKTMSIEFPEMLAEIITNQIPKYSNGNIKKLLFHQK
# Summary of the method: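 Agonist mode in a HeLa line carrying a GRE-controlled beta-lactamase reporter. Compounds act for 18 h at 37 C before a 2 h room-temperature FRET substrate step and fluorescence reading.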
# [10] = target: Glucocorticoid receptor (Homo sapiens) (UniProt P04150); test: qHTS assay to identify small molecule antagonists of the glucocorticoid receptor (GR) signaling pathway (AID 720692; active = well fitted inhibition curve with a large enough effect in the signal ratio in the repeat runs, not every such curve was filed as active; the % refers to the signal ratio)
# Summary of the method: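 Cells plated, rested 4 h at 37 C/5% CO2; compounds in DMSO pin-transferred; dexamethasone added to 5 nM final; 18 h at 37 C; B/G FRET substrate added, 2 h room temperature; fluorescence measured.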
# [11] = qHTS assay to identify small molecule antagonists of the glucocorticoid receptor (GR) signaling pathway - cell viability counter screen (AID 720693); note: nearly all actives have a fitted effect of over 55% in size
# [12] = qHTS assay for identifying genotoxic compounds that show differential cytotoxicity against isogenic chicken DT40 cell lines with known DNA damage response pathways - wild type cell line (AID 743012); note: nearly all actives have a fitted effect of over 60% in size; note: potency is the fitted concentration of half-maximal effect
# Summary of the method: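 Cells (DT40 wild type, 300/well) are treated with DMSO-dissolved compounds after a ~0.5 h pre-incubation and kept 40 h at 37 C/5% CO2. Viability is then measured by CellTiter-Glo luminescence following 30 min at room temperature.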
# [13] = qHTS assay for identifying genotoxic compounds that show differential cytotoxicity against isogenic chicken DT40 cell lines with known DNA damage response pathways - Rev3 mutant cell line (AID 743014); note: nearly all actives have a fitted effect of over 55% in size; note: potency is the fitted concentration of half-maximal effect
# [14] = qHTS assay for identifying genotoxic compounds that show differential cytotoxicity against isogenic chicken DT40 cell lines with known DNA damage response pathways - Rad54/Ku70 mutant cell line (AID 743015); note: nearly all actives have a fitted effect of over 60% in size; note: potency is the fitted concentration of half-maximal effect
# [15] = qHTS assay to identify small molecule antagonists of the androgen receptor (AR) signaling pathway - cell viability counter screen (AID 743033; note: nearly all actives have a fitted effect of over 45% in size)
# [16] = qHTS assay to identify small molecule antagonists of the androgen receptor (AR) signaling pathway using the MDA cell line - cell viability counter screen (AID 743041; note: nearly all actives have a fitted effect of over 45% in size)
# Summary of the method: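 Viability counter screen run alongside the AR antagonist reporter: cells seeded 5 h before compound, R1881 added, 16 h incubation at 37C without CO2, fluorescent CellTiter-Fluor signal quantified.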
# [17] = target: Androgen receptor (Homo sapiens) (UniProt P10275); test: qHTS assay to identify small molecule agonists of the androgen receptor (AR) signaling pathway (AID 743036; active = well fitted activation curve with a large enough effect in the signal ratio in the repeat runs, with a control signal flat, not every such curve was filed as active; the % refers to the signal ratio)
# Chain of Androgen receptor (Homo sapiens) (P10275 whole entry, looked up): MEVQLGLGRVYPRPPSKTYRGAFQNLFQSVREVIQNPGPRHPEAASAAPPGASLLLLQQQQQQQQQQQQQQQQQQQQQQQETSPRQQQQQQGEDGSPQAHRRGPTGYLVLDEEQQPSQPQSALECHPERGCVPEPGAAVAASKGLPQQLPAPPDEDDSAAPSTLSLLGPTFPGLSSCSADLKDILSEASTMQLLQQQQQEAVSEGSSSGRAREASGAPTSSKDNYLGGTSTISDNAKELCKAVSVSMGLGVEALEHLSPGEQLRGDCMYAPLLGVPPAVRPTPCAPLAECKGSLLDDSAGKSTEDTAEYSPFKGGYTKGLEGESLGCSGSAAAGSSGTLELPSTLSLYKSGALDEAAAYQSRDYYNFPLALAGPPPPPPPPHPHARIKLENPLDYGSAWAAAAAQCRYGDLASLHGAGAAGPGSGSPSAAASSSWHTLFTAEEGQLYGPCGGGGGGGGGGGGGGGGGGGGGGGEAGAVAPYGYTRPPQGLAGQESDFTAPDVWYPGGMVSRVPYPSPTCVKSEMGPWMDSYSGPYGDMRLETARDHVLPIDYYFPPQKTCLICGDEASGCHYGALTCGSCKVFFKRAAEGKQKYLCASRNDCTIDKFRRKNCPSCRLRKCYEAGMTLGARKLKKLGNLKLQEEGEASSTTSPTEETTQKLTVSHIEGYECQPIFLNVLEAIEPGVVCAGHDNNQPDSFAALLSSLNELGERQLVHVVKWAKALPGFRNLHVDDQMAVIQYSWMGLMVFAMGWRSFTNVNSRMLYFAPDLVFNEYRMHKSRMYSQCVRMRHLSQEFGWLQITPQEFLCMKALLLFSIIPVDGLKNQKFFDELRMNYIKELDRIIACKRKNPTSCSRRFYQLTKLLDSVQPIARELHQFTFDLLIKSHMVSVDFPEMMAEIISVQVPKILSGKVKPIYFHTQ
# Summary of the method: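 Screening used 2,000 AR-bla HEK293 cells per well, treated 16 h at 37C with test compounds in DMSO alongside positive and DMSO-only controls; beta-lactamase activity was then read by LiveBLAzer B/G FRET fluorescence after 2 h at room temperature.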
# [18] = target: Androgen receptor (Homo sapiens) (UniProt P10275); test: qHTS assay to identify small molecule agonists of the androgen receptor (AR) signaling pathway using the MDA cell line (AID 743040; note: nearly all actives have a fitted effect of over 20% in size)
# Summary of the method: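 Luminescence from ONE-Glo, read after 30 min at room temperature, reflects MMTV-driven luciferase in MDA-kb2 cells (AR- and GR-responsive). Treatment lasted 16 h at 37C, 0% CO2.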
# [19] = target: Androgen receptor (Homo sapiens) (UniProt P10275); test: qHTS assay to identify small molecule antagonists of the androgen receptor (AR) signaling pathway using the MDA cell line (AID 743042; note: nearly all actives have a fitted effect of over 55% in size)
# Summary of the method: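 MDA-kb2 cells (human breast carcinoma, stably carrying an MMTV-luciferase reporter responsive to AR and GR) were plated at 3,000 cells/well and preincubated 5 hr at 37C, then given compound plus R1881 agonist for 16 h. ONE-Glo luminescence was read.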
Compound,Potency [1],Potency [2],Potency [3],Potency [4],Potency [5],outcome [6],Potency [7],outcome [8],Potency [9],Potency [10],Potency [11],Potency [12],Potency [13],Potency [14],Potency [15],Potency [16],Potency [17],Potency [18],Potency [19]
CN1[C@@H]2CC[C@H]1CC(OC(c1ccccc1)c1ccccc1)C2 (some centres undefined),inactive,inactive,inactive,inactive,inactive,inactive,inactive,inactive,inactive,inactive,inactive,5.31 µM (active) and 13.3 µM (active) and 6.68 µM (active),5.31 µM (active) and 8.41 µM (active) and 4.22 µM (active),8.41 µM (active) and 23.7 µM (active) and 11.9 µM (active),inactive,inactive,–,–,–
CCCCCCCCCCCCCCCC(=O)O[C@@H]1[C@@H](O)[C@@H](O)[C@@H]([C@H](NC(=O)[C@@H]2C[C@@H](CCC)CN2C)[C@H](C)Cl)O[C@@H]1SC,inactive,inactive,inactive,inactive,inactive,inactive,inactive,inactive,inactive,inactive,inactive,inactive,inactive,inactive,inactive,inactive,–,–,–
COC1=C(C(=O)O)N2C(=O)[C@@H](NC(=O)[C@H](N)C3=CCC=CC3)[C@H]2SC1,inactive,inactive,inactive,inactive,inactive,inactive,inactive,inactive,inactive,inactive,inactive,inactive,inactive,inactive,inactive,inactive,–,–,–
O.O=C([O-])CC([S-])C(=O)[O-].[Au+].[Na+].[Na+] (centres undefined),inactive,inactive,inactive,inactive,inactive,inactive,inactive,inactive,inactive,inactive,inactive,inactive,inactive,inactive,inactive,inactive,–,–,–
CO/N=C(\C(=O)N[C@@H]1C(=O)N2C(C(=O)OCOC(=O)C(C)(C)C)=C(/C=C\c3scnc3C)CS[C@H]12)c1csc(N)n1,inactive,inactive,inactive,inactive,inactive,inactive,inactive,inactive,inactive,inactive,inactive,inactive,inactive,inactive,inactive,inactive,–,–,–
O=C(O)COc1ccc(CCNS(=O)(=O)c2ccccc2)s1,inactive,inactive,inactive,inactive,inactive,inactive,inactive,inactive,inactive,inactive,inactive,inactive,inactive,inactive,inactive,inactive,–,–,–
CO[C@@H]1[C@@H](O[C@@H]2O[C@H](C)[C@@H](O[C@H]3C[C@@](C)(O)[C@@H](OC(=O)CC(C)C)[C@H](C)O3)[C@H](N(C)C)[C@H]2O)[C@@H](CC=O)C[C@@H](C)[C@@H](O)/C=C/C=C/C[C@@H](C)OC(=O)C[C@H]1O,inactive,inactive,inactive,inactive,inactive,inactive,inactive,inactive,4.25 µM (active) and inactive,inactive,inactive,2.66 µM (active) and 3.76 µM (active),5.96 µM (active) and 7.5 µM (active),6.68 µM (active) and 9.44 µM (active),inactive,inactive,–,–,–
CCCCCCCCCCCCCCCCCCCCCCO,inactive,inactive,inactive,inactive,inactive,inactive,inactive,inactive,inactive,inactive,inactive,inactive,inactive,inactive,inactive,inactive,–,–,–
COc1ccc(CCNC[C@H](O)c2ccc(O)cc2)cc1OC,inactive,inactive,inactive,inactive,inactive,inactive,inactive,inactive,inactive,inactive,inactive,inactive,inactive,inactive,inactive,inactive,–,–,–
CCOC(=O)[C@H](CCc1ccccc1)N[C@H]1CCCN2CCC[C@@H](C(=O)O)N2C1=O,inactive,inactive,inactive,inactive,inactive,inactive,inactive,inactive,inactive,inactive,inactive,inactive,inactive,inactive,inactive,inactive,–,–,–
CC1(C)S[C@@H]2[C@H](NC(=O)Cc3ccccc3)C(=O)N2[C@H]1C(=O)O,inactive,inactive,inactive,inactive,inactive,inactive,inactive,inactive,inactive,inactive,inactive,inactive,inactive,inactive,inactive,inactive,–,–,–
CC(=O)N[C@@H]1C(O[C@H]2O[C@H](C(=O)O)C(O)[C@H](O)[C@H]2O)[C@H](O)[C@@H](CO)O[C@H]1O[C@@H]1C(C(=O)O)O[C@@H](O[C@H]2[C@H](O)[C@@H](CO)OC(O)[C@@H]2NC(C)=O)[C@H](O)[C@H]1O (some centres undefined),inactive,inactive,inactive,inactive,inactive,inactive,inactive,inactive,inactive,inactive,inactive,inactive,inactive,inactive,inactive,inactive,–,–,–
Cc1ccccc1OCC(O)CNCCOc1ccc(C(N)=O)cc1 (centres undefined),inactive,inactive,inactive,inactive,inactive,inactive,inactive,inactive,inactive,inactive,inactive,inactive,inactive,inactive,inactive,inactive,–,–,–
O=C1N=C2SCCN2C(=O)C1Cc1ccc(Cl)cc1 (centres undefined),inactive,inactive,inactive,inactive,inactive,inactive,inactive,inactive,inactive,inactive,inactive,inactive,inactive,inactive,inactive,inactive,–,–,–
CC(C)(S)[C@@H](N)C(=O)O,inactive,inactive,inactive,inactive,inactive,inactive,inactive,inactive,inactive,inactive,inactive,inactive,inactive,inactive,inactive,inactive,–,–,–
O=C(O)C1CCCN1 (centres undefined),inactive,inactive,inactive,inactive,inactive,inactive,inactive,inactive,inactive,inactive,inactive,inactive,inactive,inactive,inactive,inactive,–,–,–
Cc1onc(-c2ccccc2)c1C(=O)N[C@@H]1C(=O)N2[C@@H]1SC(C)(C)[C@@H]2C(=O)O,inactive,inactive,inactive,inactive,inactive,inactive,inactive,inactive,inactive,inactive,inactive,inactive,inactive,inactive,inactive,inactive,–,–,–
CC(C)C[C@H](NC(=O)[C@@H](Cc1c[nH]c2ccccc12)NC(=O)[C@H](Cc1ccc(O)cc1)NC(=O)[C@H](CO)NC(=O)[C@H](Cc1c[nH]c2ccccc12)NC(=O)[C@H](Cc1cnc[nH]1)NC(=O)[C@@H]1CCC(=O)N1)C(=O)N[C@@H](CCCN=C(N)N)C(=O)N1CCC[C@@H]1C(=O)NCC(N)=O,inactive,inactive,inactive,inactive,inactive,inactive,inactive,inactive,inactive,inactive,inactive,inactive,inactive,inactive,inactive,inactive,–,–,–
Cn1nnnc1SCC1=C(C(=O)O)N2C(=O)[C@@H](NC(=O)[C@H](O)c3ccccc3)[C@H]2SC1,inactive,inactive,inactive,inactive,inactive,inactive,inactive,inactive,inactive,inactive,inactive,inactive,inactive,inactive,inactive,inactive,–,–,–
CCCCCC(O)/C=C/C=O (centres undefined),inactive,inactive,inactive,inactive,inactive,inactive,inactive,inactive,inactive,inactive,inactive,inactive,inactive,inactive,inactive,inactive,–,–,–
CC(C)(C)NC[C@H](O)COc1ccccc1C1CCCC1,inactive,inactive,inactive,inactive,inactive,inactive,inactive,inactive,inactive,inactive,inactive,6.39 µM (active),10.1 µM (active),10.1 µM (active),inactive,inactive,–,–,–
O=C1NC(=O)[C@H]2[C@@H]1[C@@H]1C=C[C@H]2C1,inactive,inactive,inactive,inactive,inactive,inactive,inactive,inactive,inactive,inactive,inactive,inactive,inactive,inactive,inactive,inactive,–,–,–
CCCCCCCCCCCCCCCC(=O)OCCC1CCN(CCCN2c3ccccc3Sc3ccc(S(=O)(=O)N(C)C)cc32)CC1,inactive,inactive,inactive,inactive,inactive,inactive,inactive,inactive,inactive,inactive,inactive,inactive,inactive,inactive,inactive,inactive,–,–,–
COc1cc(C[C@@H]2NCCc3cc(O)c(O)cc32)cc(OC)c1OC,inactive,inactive,inactive,inactive,inactive,inactive,inactive,inactive,inactive,inactive,inactive,inactive,inactive,inactive,inactive,inactive,–,–,–
CCC(C)C(C(=O)OCC[N+](C)(CC)CC)c1ccccc1 (centres undefined),inactive,inactive,inactive,inactive,inactive,inactive,inactive,inactive,inactive,inactive,inactive,29.8 µM (active),29.8 µM (active),26.6 µM (active),inactive,inactive,–,–,–
COc1cc2[nH]c(C)c(CCN3CCN(c4ccccc4)CC3)c2cc1OC,inactive,inactive,inactive,inactive,inactive,inactive,inactive,inactive,inactive,inactive,inactive,18.8 µM (active),26.6 µM (active),29.8 µM (active),inactive,inactive,–,–,–
CN(C)CC/C=C1/c2ccccc2CSc2ccccc21,inactive,inactive,inactive,inactive,inactive,inactive,inactive,inactive,inactive,inactive,inactive,11.4 µM (active),12.7 µM (active),12.7 µM (active),–,inactive,inactive,inactive,inactive

# Source: PubChem BioAssay (Tox21)
